High-throughput results from PubChem BioAssay.
Compounds with a hit are over-represented: about 21% of the library has one in this group of screens.
Cycloheximide cs – counter-screen for Shiga toxin inhibitors: cycloheximide protein synthesis inhibition; max response, %; 300,000 compounds, 12% hits; cell reporter, cycloheximide protein synthesis inhibition counterscreen; in the data active means max response mostly above about 13%, no sharp cut-off; inactive means mostly below about 14%; further: read at 38.3 µM for the half of the compounds with a filed dose
Pf growth 96h – inhibits malaria parasite growth, 96 h | 320,000 compounds, 6.9% hits | Potency, µM (highest dose often 28.7 µM), most hits filed as inhibitors | AID 504834 | P. falciparum luciferase reporter growth, 96 h
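Luminescence readout: decreased luciferase signal marks inhibited growth of reporter-expressing P. falciparum in infected red cells (2% hematocrit, 0.05% parasitemia final), exposed to compound two generations (96 h, 37 C, 5% CO2).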
NS1 inh – influenza NS1 inhibition; Potency, µM (doses to about 46.1 µM); 270,000 compounds, 0.4% hits; AID 2326; calls by dose curve; further: actives are rising curves; nearly all actives have a fitted effect of over 50% in size
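A cell-based growth assay was used: compounds that relieve NS1-induced slow growth of budding yeast raise OD600. Assay medium was yeast nitrogen base with ammonium sulphate and -URA supplement, pH 6.0, with 2% galactose.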
Shiga inhibitor – blocks Shiga toxin action in Vero cells | 290,000 compounds, 9.2% hits | inhibition, % at 38.7 µM | Vero cells, Shiga toxin protein synthesis inhibition reporter; in the data active means inhibition mostly above about 28%, no sharp cut-off; inactive means mostly below about 43%
FBPA Giardia inh – inhibitors of Giardia lamblia fructose-1,6-bisphosphate aldolase. Potency, µM (doses to about 59.6 µM), hits mostly inhibitors. A8B2U2. purified Giardia FBPA. AID 2451. 290,000 compounds, 0.71% hits; further: nearly all actives have a fitted effect of over 55% in size
Target sequence (A8B2U2 whole entry, looked up): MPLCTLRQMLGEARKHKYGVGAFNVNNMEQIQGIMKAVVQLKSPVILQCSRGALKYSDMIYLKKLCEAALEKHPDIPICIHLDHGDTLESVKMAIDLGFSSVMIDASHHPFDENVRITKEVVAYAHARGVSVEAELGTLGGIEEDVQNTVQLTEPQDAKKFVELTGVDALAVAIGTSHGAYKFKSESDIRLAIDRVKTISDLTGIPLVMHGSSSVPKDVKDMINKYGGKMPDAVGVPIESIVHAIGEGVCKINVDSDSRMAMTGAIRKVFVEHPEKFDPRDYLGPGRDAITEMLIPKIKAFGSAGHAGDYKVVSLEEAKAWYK
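Giardia FBPA (40 nM reagent) was preincubated 10 min at RT with compound (up to 57.5 uM final), then substrate plus GAPDH/TPI/NAD/arsenate coupling system with diaphorase/resazurin was added; resorufin fluorescence (525/598 nm) was read after 20 min.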
Pf growth 48h – inhibits P. falciparum growth in the first generation, 48 h. P. falciparum luciferase growth in erythrocytes, 48 h. Potency, µM (highest dose often 28.7 µM), most hits filed as inhibitors. 310,000 compounds, 5.9% hits. AID 504832
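Read-out is firefly luciferase luminescence from an integrated reporter in P. falciparum, so falling signal marks reduced parasite growth. Infected erythrocytes were at 2% hematocrit and 0.1% parasitemia (final) in Albumax-supplemented RPMI 1640.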
Numbers stand for hits; - = inactive; ? = inconclusive; . = no result given; + = active, no number; [ ] = another dose, or the depositor's remark. Unless noted, the call rests on the fitted dose curve; in most records, active means well fitted curve in the direction sought with a large enough effect; inconclusive means small, poorly fitted or top-dose-only effect, or another doubt; inactive means no such curve, though single readings can be large; an effect the other way counts as inactive or inconclusive.

SMILES | Cycloheximide cs | Pf growth 96h | NS1 inh | Shiga inhibitor | FBPA Giardia inh | Pf growth 48h
Cc1ccc(NC(=O)C(=O)NCC2CCCO2)cc1 (centres undefined) | 58 | ? | - | 101 | - | -
COCCN=c1scc(-c2cccs2)n1/N=C(\C)c1ccco1 | 83 | ? | . | 124 | - | -
Cc1cc2c3c(c1)C(C)(c1ccccc1)CC(C)(C)N3C(=O)C21C(C#N)=C(N)OC2=C1C(=O)CC(C)(C)C2 (centres undefined) | - | 1.9µM | - | - | - | .
CSc1nc2ccc(NC(=O)C3CCCO3)cc2s1 (centres undefined) | 40 | ? | - | 112 | - | -
N#Cc1ccc(OCc2nnc(SCC(=O)N3CCCc4ccccc43)n2-c2ccccc2)cc1 | - | 3.3µM | - | - | - | 15µM
CCn1nnnc1SCC(=O)Nc1cccc(C)n1 | - | - | - | - | - | -
COc1ccc(OC)c(NC(=O)c2cnc(Nc3ccccc3OC)c3ccccc23)c1 | - | - | - | - | - | 10µM
COc1cccc(Nc2ncnc3sccc23)c1 | 23 | - | - | 130 | - | -
Cc1ccc(C)c(NC(=O)C2CCN(S(=O)(=O)c3ccc4c(c3)NC(=O)CO4)CC2)c1 | - | - | - | - | . | -
CN1CCN(C2=Nc3ccccc3Sc3ccc(Cl)cc32)CC1 | . | - | . | . | . | ?
Cc1ccc(OCc2ccc([N+](=O)[O-])cc2)c([N+](=O)[O-])n1 | - | - | - | - | . | -
Cc1c(C(=O)Nc2ccccc2F)cnn1-c1ccccc1 | 57 | - | - | 80 | - | -
COc1ccc(Cl)cc1N(CC(=O)Nc1ccc2c(c1)OCCO2)S(C)(=O)=O | 15 | . | - | - | - | -
CCS(=O)(=O)CCSc1nc2ccccc2o1 | - | - | - | - | - | -
CCN(CC)P(=O)(c1ccccc1)c1c(C)nc2ccccn12 (centres undefined) | - | - | - | - | - | -
CCOc1ccc(Nc2nc3c(c(=O)[nH]2)CCC3)cc1 | - | ? | - | - | - | ?
COc1ccc(Cl)cc1C(=O)n1cnc2ccccc21 | - | ? | - | . | - | -
COc1ccc(OCCNc2cc(Cl)ccc2[N+](=O)[O-])cc1 | 17 | - | - | - | - | -
COc1ccc(C2=NOC(C(=O)Nc3ccc4c(c3)OCCO4)C2)c(OC)c1 (centres undefined) | - | ? | - | - | - | ?
CNC(=O)c1c(N)sc2c1CCCCC2 | - | 10µM | - | - | - | .
O=[N+]([O-])c1ccc(O)c(/C=N/Nc2ccccc2Cl)c1 | 40 | - | . | 69 | - | -
CCCCCC(=O)Nc1nc(C)c(-c2csc(Nc3cc(Cl)ccc3C)n2)s1 | - | ? | - | - | - | ?
CC1=C(C(=O)OCC2CCCO2)C(c2ccc(C)o2)C2=C(CC(c3ccc(F)cc3)CC2=O)N1 (centres undefined) | - | - | - | - | - | ?
COc1cccc(C(=O)NCCC2=CCCCC2)c1 | 30 | - | - | 74 | - | .
O=C1C=CC(=Nc2cccc3c(N=C4C=CC(=O)O4)cccc23)O1 | . | . | - | . | . | .
SMILES | Cycloheximide cs | Pf growth 96h | NS1 inh | Shiga inhibitor | FBPA Giardia inh | Pf growth 48h
CCCCCC1(C(=O)OCC)CC(CSC(=N)N)OC1=O (centres undefined) | - | - | - | - | - | -
CC(C)CNC(=O)c1nc(-c2ccccc2)n(-c2ccccc2)n1 | - | - | - | - | - | -
C#CC[N+]1(CC#Cc2ccccc2)CCCCC1 | - | - | . | - | - | ?
COC(=O)[C@@]1(Cc2ccc(OC)cc2)[C@H]2c3cc(C(=O)N4CCCC4)n(CCc4ccc(O)c(O)c4)c3C[C@H]2CN1C(=O)c1ccccc1 | . | . | . | . | - | .
Cc1onc(-c2ccccc2Cl)c1C(=O)O/N=C(\N)c1ccccc1 | 23.1 | - | - | - | . | ?
COc1ccccc1CN1CCCC2(CCN(C(=O)c3cc(C(F)(F)F)cc(C(F)(F)F)c3)CC2)C1 | . | . | . | . | - | .
CC(=O)Nc1ccc(C(=O)N2CCN(C(=O)c3ccco3)CC2)cc1 | - | . | - | - | - | -
CN(CC(=O)Nc1cc(S(=O)(=O)N2CCCC2)ccc1Cl)Cc1ccc2c(c1)OCO2 | . | ? | . | . | . | 8.3µM
CCCC(=O)Nc1ccc(NC(=O)c2ccccn2)cn1 | 23 | . | - | - | - | -
COc1ccc(C2SCC(=O)N2c2nc3ccccc3s2)cc1 (centres undefined) | 42 | - | - | 111 | - | -
Cc1ccsc1C(=O)NCCc1c[nH]c2ccccc12 | 36 | - | - | 73 | . | -
CCOc1ccc(OCC)c(NC(=O)c2[nH]c(C)c(C(C)=O)c2C)c1 | - | - | - | - | - | -
Cc1ccc(CN2C(=O)N/C(=C\c3ccc(N4CCOCC4)cc3)C2=O)cc1 | - | ? | - | - | - | -
O=C(NCCN1CCOCC1)c1cc2sccc2n1Cc1ccc(F)cc1 | - | - | - | - | - | ?
COc1cc(SC)ccc1C(=O)Nc1ccccc1 | 37 | ? | - | 94 | - | .
Cc1noc(C)c1COc1cccc(C(=O)N2CCN(C/C=C/c3ccccc3)CC2)c1 | - | . | - | - | - | 10.4µM
COc1ccc(C)cc1NC(=O)C1CCCN(S(=O)(=O)c2cnc[nH]2)C1 (centres undefined) | - | 11.7µM | - | - | - | .
Cc1oc2ccccc2c1CC(=O)NCCCN(C)C | - | - | - | - | - | 2.1µM
O=C(Nc1ccc2c(c1)Cc1ccccc1-2)c1ccc(Br)o1 | 34 | ? | - | 35 | - | -
CC/C(C)=N\Nc1nc(-c2cc3cc(OC)ccc3oc2=O)cs1 | 34.0 | - | - | 73.0 | - | -
C=C(C)C1CC=C(CN2CCC(O)CC2)CC1 (centres undefined) | - | - | - | - | - | .
CC(C)[C@H](NC(=O)NCCc1ccccc1)C(=O)O | - | - | - | - | - | -
COc1cccc(CNC(=O)CCC2CCCN(C(=O)c3cccc4c(C)c(C)[nH]c34)C2)c1 (centres undefined) | - | -[1.15 µM] | - | - | - | 11.7µM
Cc1ccc(C)c(-c2csc(N/N=C/c3ccco3)n2)c1 | - | - | . | 95 | - | ?
CCc1ccccc1NC(=O)CSc1n[nH]c(-c2cccnc2)n1 | - | - | - | - | - | -
SMILES | Cycloheximide cs | Pf growth 96h | NS1 inh | Shiga inhibitor | FBPA Giardia inh | Pf growth 48h
CC(OC(=O)C1=Cc2ccccc2OC1)C(=O)NCc1ccco1 (centres undefined) | 23 | - | . | - | - | -
CCOc1ncccc1C(=O)OCc1ccc(C(=O)OC)cc1 | 81.4 | - | - | 97.7 | - | -
COc1ccc(/C(C)=N/NC(=O)OC(C)(C)C)cc1[N+](=O)[O-] | 22 | ? | - | 79 | - | -
CC(C)(C)c1ccc(C(=O)Nc2ccc(C=C(C#N)C#N)cc2)cc1 | 72 | - | - | 154 | - | -
Cc1cc(F)ccc1S(=O)(=O)N1CCCOC1CNC(=O)C(=O)NCc1cccnc1 (centres undefined) | - | - | - | - | . | -
C/C(=N\Nc1ccccc1Cl)c1ccc(-n2ccnc2)cc1 | 31 | ? | - | 100 | - | ?
CCOC(=O)c1c(C)c(C(=O)NCCc2ccccc2)c(C)n1C | 40 | - | . | 104 | - | -
NC(=NC(=O)c1ccc(Cl)cc1)N1N=CCC1c1ccccc1 (centres undefined) | - | ? | - | - | - | ?
O=C(c1ccccc1)c1coc2ccc(O)c(Cl)c12 | 67 | - | - | 118 | - | -
